Assay outcomes (PubChem)
ALDH1A1 block – blocks purified human ALDH1A1 activity; P00352; Purified ALDH1A1, NADH fluorescence, propionaldehyde substrate; Potency, µM (highest dose often 75.3 µM), without a hit: at the top dose activity, negative = inhibition, most hits filed as inhibitors; 7.3% of 220,000 active;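 further: potency means the concentration at half of the fitted maximal effect; plate controls were no enzyme wells and a reference inhibitor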
Target sequence (P00352 whole entry, looked up): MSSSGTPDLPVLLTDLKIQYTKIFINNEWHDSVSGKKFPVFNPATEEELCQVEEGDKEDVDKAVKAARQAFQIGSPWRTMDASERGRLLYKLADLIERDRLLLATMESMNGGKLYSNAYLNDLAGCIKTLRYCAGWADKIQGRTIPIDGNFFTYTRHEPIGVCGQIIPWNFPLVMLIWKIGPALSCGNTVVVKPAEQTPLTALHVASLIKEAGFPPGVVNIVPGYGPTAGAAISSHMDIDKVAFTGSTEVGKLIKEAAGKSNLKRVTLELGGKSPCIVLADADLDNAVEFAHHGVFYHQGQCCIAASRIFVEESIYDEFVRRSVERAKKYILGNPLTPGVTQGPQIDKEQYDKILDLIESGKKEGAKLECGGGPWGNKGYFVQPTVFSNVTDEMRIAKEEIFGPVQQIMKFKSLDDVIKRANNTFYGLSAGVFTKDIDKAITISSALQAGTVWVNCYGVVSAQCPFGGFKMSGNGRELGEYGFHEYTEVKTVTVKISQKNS
LMNA splice mod – LMNA splicing modulation; HeLa LMNA splicing GFP/RFP minigene ratio, 48 h; Potency, µM (doses to about 46.1 µM), inactives show at the top dose ratio change, negative = inhibition, most hits filed as inhibitors; 0.01% of 200,000 active; AID 1487; active means well fitted inhibition curve with a large enough effect in the signal ratio, with a control signal flat, not every such curve was filed as active; inconclusive means small, poorly fitted or top-dose-only effect, or effect the other way, or a change in a side signal; the % refers to the signal ratio; further: potency means the concentration at half of the fitted maximal effect
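S3 HeLa stable clones carrying a lamin A-EGFP splicing minigene plus DsRed2 were seeded at 600 cells/well in Opti-MEM with 2% FBS, pin-dosed and incubated 48 h at 37°C. Acumen cytometry (488 nm) gave the GFP/RFP total-intensity ratio.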
Luc counter – Kinase-Glo luciferase inhibition (counter-screen); Kinase-Glo luciferase, ATP luminescence, 8 min; Potency, µM (highest dose often 38.3 µM), for inactives: at the top dose activity change, negative = inhibition, hits mostly inhibitors; 0.28% of 200,000 active; AID 1379; active means well fitted inhibition curve with a large enough effect; inconclusive means small, poorly fitted or top-dose-only effect; further: potency means the concentration at half of the fitted maximal effect; nearly all actives have a fitted effect of over 60% in size
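Kinase-Glo luciferase light output from ATP and luciferin was measured with 10 uM ATP, within the enzyme's linear range. Buffer: 50 mM imidazole pH 7.2, 50 mM KCl, 7 mM MgCl2, 0.01% Tween 20, 0.05% BSA; luminescence read after 8 min at ambient temperature.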
HPGD block – HPGD (human) dehydrogenase inhibition; P15428; purified HPGD, NADH fluorescence kinetic, PGE2 substrate; Potency, µM, for the others: top-dose activity change, negative = inhibition, hits mostly inhibitors; 4.3% of 150,000 active; AID 894; further: potency means the concentration at half of the fitted maximal effect
Target sequence (P15428 whole entry, looked up): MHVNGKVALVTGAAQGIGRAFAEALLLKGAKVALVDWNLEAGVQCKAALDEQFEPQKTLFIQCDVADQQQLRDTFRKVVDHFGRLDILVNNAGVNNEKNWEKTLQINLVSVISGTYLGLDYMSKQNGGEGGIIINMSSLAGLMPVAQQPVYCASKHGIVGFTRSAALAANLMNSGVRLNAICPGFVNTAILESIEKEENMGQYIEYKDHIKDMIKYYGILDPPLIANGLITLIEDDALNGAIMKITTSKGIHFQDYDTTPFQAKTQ
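NADH formation kinetics: reaction with 30 uM PGE2 and 1 mM NAD+ (final), 20 nM enzyme, Tris-HCl pH 8 with Tween 20, after 15 min compound preincubation at room temperature. Fluorescence change, last versus first of five reads.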
PNC inhibitor – blocks assembly of the perinucleolar compartment | PC3M PTB-GFP, PNC prevalence imaging, 16 h; hits give low values | activity change (PNC), negative = inhibition, % at 10 µM | 3.1% of 140,000 active;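 active means readout at or below -70, meaning at least 70% loss of cells showing the perinucleolar compartment, a nuclear body marking cancer cells; inconclusive means readout between -30 and a set limit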;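 further: plate controls were DMSO wells for no effect and camptothecin positive control wells for full effect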
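Compounds are pinned in duplicate onto adhered PC3M cells stably expressing GFP-tagged PTB and incubated 16 h at 37 C. Cells are then fixed, nuclei stained with Hoechst, and PNC-positive cells counted.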
* marks the source's active call; other numbers are inactive results; ? = inconclusive; nt = not tested or not shown; ! = not active in a repeat; [ ] = another dose, or the depositor's remark. The list is not random: actives were taken first. Their share in the collection is about 10%. Unless noted, the call rests on the fitted dose curve; in most records, active means well fitted inhibition curve with a large enough effect (not every such curve was filed as active); inconclusive means small, poorly fitted or top-dose-only effect, or another doubt; inactive means no such curve, though single readings can be large or run the other way. Unless noted, on the % scale 0 is the no-effect control and ±100 the full control effect.

SMILES	ALDH1A1 block	LMNA splice mod	Luc counter	HPGD block	PNC inhibitor
CCOc1cccc(-c2nnc(SCC(=O)Nc3cc(OC)cc(OC)c3)n2N)c1	-10.2%	7.3%	-2.9%	16.8%	?
Cc1ccc(CNC(=O)C2CCC(CNS(=O)(=O)c3ccc(C)cc3)CC2)cc1 (stereo not drawn)	nt	-1.2%[46 µM]	nt	nt	nt
Cc1ccc(-n2c(Cc3cccn3C)nnc2SCC(=O)NC2CCCCC2)cc1	-0.6%	4.7%	-1.4%	-3.6%	-23.4
Cc1ccc2nc(CSc3nnc(Nc4ccccc4C)s3)cc(=O)n2c1	?	2.1%	-1.9%	?	?
O=C(CN1CCN(c2ccccn2)CC1)Nc1ccc(OCc2ccccc2)cc1	?	-10.0%	2.6%	-8.4%	62.5
Cc1cccc(N(Cc2cc3ccccc3[nH]c2=O)C(=O)c2ccco2)c1C	12.6µM*	-12.7%	1.4%	-27.1%	?
O=C(O)C(S)[C@@H](S)C(=O)O (stereo partly drawn)	3.55µM*	nt	-4.7%	4.47µM*	nt
O=C(CCCn1c(=S)[nH]c2cc3c(cc2c1=O)OCO3)NC1CC1	-4.2%	8.2%	0.7%	-29.8%	?
Cc1ccc(C2C(C#N)=C(N)Oc3cc(C)oc(=O)c32)o1 (stereo not drawn)	?	nt	0.8%	nt	nt
N#Cc1c(-c2ccc(C(F)(F)F)cc2)cc(-c2ccccc2)[nH]c1=S	?	0.2%	-5.4%	-9.6%	-99.3*
O=c1cc(CN2CCN(S(=O)(=O)c3ccccc3[N+](=O)[O-])CC2)nc2sccn12	-9.3%	-20.0%[46 µM]	5.4%	nt	nt
CCCCCOc1ccc(CSC(=N)N)cc1[N+](=O)[O-]	-4.0%	?	-7.6%	1.1%	?
O=C(O)C1C2CCC(C2)C1C(=O)NCc1ccco1 (stereo not drawn)	35.5µM*	4.1%	2.8%	-14.6%	-100.0*
CC(C)(C)NC(=O)C(c1ccncc1)N(Cc1cccs1)C(=O)Cn1nnc(-c2cccs2)n1 (stereo not drawn)	4.47µM*	-19.5%	-2.3%	-19.7%	-5.4
Cc1cc(C)c(NC(=O)C(=O)NCCc2csc(-c3ccc(F)cc3)n2)c(C)c1	nt	-9.5%[46 µM]	nt	nt	nt
CC1CC(C)CN(C(=O)c2cc3c(s2)CCC3)C1 (stereo not drawn)	?	12.0%	0.4%	12.6µM*	-6.9
Nc1nc(-c2ccccc2)cc(N2CCCCC2)n1	4.5%	?	1.9%	-6.1%	-106.2*
C[C@H]1OC(=O)CC[C@@H]2[C@]1(C)CCC1[C@@]2(C)CC[C@@]2(C)C3CC(C)(C)CC[C@]3(CO)CC[C@]12C (stereo partly drawn)	4.0%	nt	-1.6%	-4.4%	nt
CC(=O)c1cc(F)c(N2CCN(C(=O)COc3ccc(F)cc3)CC2)cc1C	?	?	2.3%	-10.8%	-100.0*
CCc1ccc(-n2nc(C)c3c(C(=O)Nc4cc(C)c(Cl)cc4OC)cc(C)nc32)cc1	nt	6.1%[46 µM]	nt	nt	nt
Cc1cc(-c2ccccc2)nc(Oc2ccc(C(C)(C)C)cc2)c1S(C)(=O)=O	-12.4%	?	-3.6%	-10.8%	2.0
COc1ccc(C(=O)/C=C\N2CCOCC2)cc1	8.91µM*	5.1%	-10.3%	-25.5%	?
CCOC(=O)c1sc(=S)n(-c2ccccc2)c1SC	-9.8%	4.0%	0.4%	-22.4%	83.7
O=C(c1ccccc1F)N1CCN(c2ncccn2)CC1	?	6.8%	-0.4%	-13.9%	126.2
C/C(Cl)=C/Cn1c(SCc2ccc(Cl)cc2)nc2c1c(=O)[nH]c(=O)n2C	?	11.4%	-1.1%	-4.6%	-27.4
SMILES	ALDH1A1 block	LMNA splice mod	Luc counter	HPGD block	PNC inhibitor
Cc1cccc(NC(=S)N/N=C/c2c[nH]c3ccccc23)c1	8.6%	23.8%	-1.9%	-20.1%	-82.3*
CN1CC[C@@]2(CCCN(C(=O)c3cccc(F)c3)C2)C1	2.6%	nt	-5.0%	-0.8%	nt
O=C(Nc1cc(C(F)(F)F)ccc1N1CCCC1)c1cccnc1	-2.7%	15.6%	-0.6%	-7.9%	-89.5*
CC1(C)CC(N(Cc2cccs2)C(=O)c2ccco2)CCO1 (stereo not drawn)	10µM*	-0.5%	-1.8%	-6.9%	?
COc1cccc2cc(C(=O)N3CCN(C45CC6CC(CC(C6)C4)C5)CC3)c(=O)oc12	?	12.7%	-0.8%	-28.0%	?
O=c1oc2ccccc2c(Cl)c1CN1CCCCC1	?	?	1.3%	nt	nt
COC(=O)c1cc(C(=O)Nc2ccc(S(=O)(=O)NC(C)(C)C)cc2)cc([N+](=O)[O-])c1	14.1µM*	-1.2%	-0.4%	17.8µM*	?
COc1ccc(CNC(=O)C23CN(Cc4ccccc4)CC2C(c2ccc([N+](=O)[O-])cc2)=NO3)cc1 (stereo not drawn)	?	-1.8%	0.7%	-7.7%	-29.8
Cc1cccc(Nc2nc(N)nc(CN3CCN(Cc4ccc5c(c4)OCO5)CC3)n2)c1	14.1µM*	?	5.0%	-6.6%	36.1
COc1cccc(CNc2ccc(N3CCC(C)CC3)cc2)c1OC	12.6µM*	-19.7%	1.0%	-6.2%	-17.5
Cc1ccc(CNC(=O)c2oc3c(c2C)-c2nn(Cc4ccc(Cl)cc4)cc2CC3)cc1	nt	0.5%[46 µM]	nt	nt	nt
CCc1nn2c(=O)cc(COC(=O)c3cccc(NC(=O)COc4ccccc4)c3)nc2s1	nt	11.6%[46 µM]	nt	nt	nt
COC(=O)CSc1nnc(-c2ccc(NS(=O)(=O)c3ccccc3)cc2)o1	2.5%	1.2%	12.5%	17.8µM*	-8.6
CCOC(=O)C(NC(=O)N(C)C)(Nc1sc(C)c(CC)c1C#N)C(F)(F)F (stereo not drawn)	?	-6.3%	-1.3%	14.1µM*	-9.3
Cc1nc2cccnc2n1C1CCN(C(=O)Nc2ccc(Cl)cc2)CC1	nt	4.2%[46 µM]	nt	nt	nt
CC1CCN(S(=O)(=O)c2cc([N+](=O)[O-])ccc2Cl)CC1	3.55µM*	nt	-4.6%	nt	nt
Cc1ccc(CC(=S)N2CCOCC2)cc1	23.8µM*	nt	nt	nt	nt
Cc1ccc(CNC(=O)COC(=O)c2ccc(Br)cc2)cc1	11.3%	2.8%	-2.4%	-10.6%	52.5
O=C(Cn1c(-c2cccs2)cc2cc(Cl)ccc21)N1CCCCC1	nt	-12.0%[46 µM]	nt	nt	nt
CCCCC[C@H](O)/C=C/C=C\C/C=C\C/C=C\CCCC(=O)O	-1.9%	nt	-4.8%	-1.9%	nt
C/C(=C\C[Si](C)(C)C)CC[C@H](O)C1=CCCCC1=O	5.9%	nt	1.1%	-9.3%	nt
Cc1ccccc1-n1c(-c2csc(C)c2C)n[nH]c1=S	?	-2.4%	-5.5%	-24.5%	22.9
COC(=O)C(C(=O)OC)[C@@H]1c2ccccc2[C@H]2C(=C[C@@H](C)[C@H]3C(=O)N(c4ccccc4)C(=O)[C@H]32)N1C(=O)OC	?	?	-2.4%[7.66 µM]	-4.5%	nt
CCCCc1nc2ccn(CC(=O)N(C)C)c(=O)c2n1Cc1ccc(-c2ccccc2-c2nn[nH]n2)cc1	-7.8%	nt	4.4%[39.9 µM]	-7.7%	nt
O=C(COC(=O)C1CCC1)NCc1ccccc1Cl	?	2.7%	-5.1%	8.91µM*	40.4
COc1ccc2cc(C(=O)NCc3ccc4c(c3)CCN4C(=O)c3ccc(F)cc3)[nH]c2c1	nt	0.2%[46 µM]	nt	nt	nt
Oc1ccc(CN2CCCc3ccccc32)c2cccnc12	10µM*	?	-2.4%	-9.3%	?
CCOc1ccc(NCC(=O)c2ccc(C)cc2)cc1	3.16µM*	2.4%[46 µM]	-1.8%	nt	nt
COc1ccc(C(=O)Nc2ccc(S(=O)(=O)NCc3ccco3)cc2)cc1OC	10.2%	-3.9%	1.6%	-21.5%	7.1
O=C(Cc1nc(-c2ccc([N+](=O)[O-])cc2)cs1)Nc1ccccc1	8.91µM*	-4.5%	-1.1%	-19.3%	-100.0*
